FBW7 act: FBW7 E3 ligase activators, primary screen, biochemical, AlphaScreen, human; AlphaScreen FBW7–phospho-cyclin E peptide binding, activator screen; normalized activity (activation), % at 26.1 µM; actives 0.13% (n = 650,000); AID 1259310, 2017; in the data active = normalized activity above about 1.9%;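 also: purified mutant Fbw7 with reduced substrate affinity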
Target sequence (Q969H0 whole entry, looked up): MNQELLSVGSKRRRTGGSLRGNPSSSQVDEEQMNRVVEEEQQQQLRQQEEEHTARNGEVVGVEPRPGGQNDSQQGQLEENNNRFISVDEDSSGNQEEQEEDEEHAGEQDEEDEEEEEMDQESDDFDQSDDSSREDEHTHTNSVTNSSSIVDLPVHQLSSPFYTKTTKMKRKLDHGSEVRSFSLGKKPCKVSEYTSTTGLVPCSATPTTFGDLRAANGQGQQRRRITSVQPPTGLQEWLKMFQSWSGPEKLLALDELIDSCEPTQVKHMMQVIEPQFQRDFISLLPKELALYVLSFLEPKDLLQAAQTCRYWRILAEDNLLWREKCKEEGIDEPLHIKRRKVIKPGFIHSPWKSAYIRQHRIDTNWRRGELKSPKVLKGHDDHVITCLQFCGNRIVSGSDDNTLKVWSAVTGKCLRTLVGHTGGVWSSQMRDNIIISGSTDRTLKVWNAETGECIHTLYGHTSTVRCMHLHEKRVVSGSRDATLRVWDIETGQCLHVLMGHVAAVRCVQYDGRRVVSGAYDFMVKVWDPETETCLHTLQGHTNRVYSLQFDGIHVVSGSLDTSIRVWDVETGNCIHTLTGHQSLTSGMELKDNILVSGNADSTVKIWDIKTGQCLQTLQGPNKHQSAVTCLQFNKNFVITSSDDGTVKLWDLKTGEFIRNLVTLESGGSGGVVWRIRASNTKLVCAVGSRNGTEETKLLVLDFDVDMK
MITF inh: MITF inhibitors, primary screen, biochemical, AlphaScreen, human | inhibition, % at 2.6 µM | actives 0.91% (n = 650,000) | AlphaScreen MITF homodimerization, bead proximity signal; in the data active = inhibition above about 50%;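 also: 0% = vehicle wells with protein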
GPR151 ag: activators of human GPR151, primary screen, cell-based, PathHunter beta-arrestin, luminescence; G-protein coupled receptor 151 (Homo sapiens), Q8TDV0; PathHunter beta-arrestin GPR151 cells; activation, % at 11.2 µM; actives 1% (n = 650,000); AID 1508602, 2020; in the data active = activation above about 4.9%;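 also: 0% = median of compound wells and 100% = cells with positive control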
TEAD-YAP inh: TEAD-YAP interaction inhibition, primary screen, TEAD-YAP interaction inhibitor project, luminescence, HEK-TIYL cells; AID 1259422, 2018; inhibition, % at 9.12 µM; TEAD-Gal4/YAP UAS-luciferase luminescence; actives 1.4% (n = 640,000); in the data active = inhibition above about 32%;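 also: 0% = median of test compound wells and 100% = reference inhibitor wells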
The depositor's hits bear a star. Hits are enriched below; roughly 3.5% of the tested compounds scored in any of these assays.

SMILES | FBW7 act | MITF inh | GPR151 ag | TEAD-YAP inh
O=C(O[C@@H]1Cc2c(O)cc(O)cc2O[C@@H]1c1cc(=O)c(O)c2c(O)c(O)cc([C@H]3Oc4cc(O)cc(O)c4C[C@H]3O)c2c1)c1cc(O)c(O)c(O)c1 | -0.5 | 105.5* | 4.1 | 0.5
COc1cccc(C(=O)Nc2ccc3scnc3c2)c1 | -0.2 | -3.0 | -8.6 | 63.4*
NC(=O)/C(=N/O)c1nc(-c2ccc(Br)cc2)cs1 | 0.1 | -3.9 | -0.2 | 9.5
Fc1cc(-c2ccnc(Nc3cccc(CN4CCOCC4)c3)n2)cc(N2CCOCC2)c1 | -0.2 | 3.3 | -1.2 | 53.0*
COCCNC(=O)C(=O)N/N=C/c1ccccc1O | -1.7 | 53.3* | -1.3 | -2.2
CCN1/C(=C/c2ccc3ccccc3[n+]2CC)Sc2ccc(I)cc21 | 0.2 | 17.7 | 4.1 | 68.3*
O=C1CCCN1CCCNc1nc(Nc2ccc(N3CCOCC3)cc2)nc2c1ncn2C1CCCCC1 | 0.0 | 13.2 | -1.3 | -5.7
CCOC(=O)C1=C(C)NC(C)=C(C(=O)OCC)C1c1cn(-c2ccccc2)nc1-c1ccc(OC)cc1 | 0.0 | -24.0 | 2.9 | -12.4
Cc1ccc(NC(=O)C(=O)NCc2ccccn2)cc1C | 0.0 | 7.8 | 0.1 | -34.6
O=C1CSC(c2cccc(Cl)c2Cl)N1c1ccccc1 (stereo not given) | 0.1 | 14.1 | -2.1 | -2.4
COc1cc(/C=C2/C(=N)N3N=C(Cc4ccccc4)SC3=NC2=O)ccc1OCCOc1ccc(C)cc1 | 0.2 | 15.6 | -1.3 | -15.2
CCN1CCC(C2(Cc3ccccc3)NC(=O)NC2=O)CC1 (stereo not given) | -0.1 | 10.9 | -0.1 | 3.8
O=C(c1ccccc1F)N1CCC(O)(c2cccnc2)CC1 | -0.1 | 29.0 | 3.5 | -2.8
c1ccc(CCCN2CCN(C3CCN(Cc4ccccc4)CC3)CC2)cc1 | 0.1 | -4.6 | -0.2 | -8.2
O=C1CSc2ccc(C(=O)NC3CCCc4ccccc43)cc2N1 (stereo not given) | -0.1 | 1.7 | -1.3 | 58.2*
COc1ccc(/C=N/Nc2ccc3ccccc3n2)c(OC)c1OC | 0.0 | 3.9 | -0.9 | -39.7
COc1ccccc1/C=C/c1nn2c(-c3ccccc3OC)nnc2s1 | -0.2 | -2.7 | 2.4 | 53.6*
COc1cc(Nc2ccnc(N3CCN(c4ccccn4)CC3)n2)cc(OC)c1OC | -0.1 | 11.1 | 0.0 | 35.8*
CC(C)n1cnc2c(Nc3ccc(N4CCOCC4)cc3)nc(-c3ccc(C(N)=O)cc3)nc21 | -0.2 | 2.0 | -1.3 | 32.3*
CCCCN1/C(=C/c2ccc3cc(OC)ccc3[n+]2CC)Sc2ccc(OC)cc21 | -1.1 | 17.8 | 2.1 | 89.0*
CC(=O)Nc1cccc(NC(=O)COc2ccc(Oc3ccccc3)cc2)c1 | 0.4 | 20.2 | 1.0 | -1.1
CCN(C(C)=O)C1=C(N2CCCC2)C(=O)c2ccccc2C1=O | 0.2 | 11.2 | -1.6 | 84.3*
N#CC1(C#N)[C@@H]2c3ccccc3C=CN2[C@@H](C(=O)c2ccc(Cl)cc2)[C@@H]1c1cccs1 | 0.7 | 9.9 | -0.2 | -9.1
COc1ccc(-n2ncc3c(N4CCN(c5ccccc5)CC4)ncnc32)cc1 | 0.0 | -9.4 | -0.7 | -1.1
COc1ccc(/C=C2\SC(=Nc3ccc(F)cc3)NC2=O)cc1O | 0.0 | 21.6 | 0.9 | 52.3*
SMILES | FBW7 act | MITF inh | GPR151 ag | TEAD-YAP inh
COc1ccc(C(=O)N2CCC(N3CCCC3)CC2)cc1 | -0.1 | 30.5 | 3.8 | -0.5
CCOC(=O)c1sc(N)c(C#N)c1CSc1nnc(-c2ccc(OC)c(OC)c2)o1 | -0.2 | -2.3 | -0.7 | 43.5*
CCc1cc(N2CCCC2)n2nc3nc(C)cc(C)c3c2n1 | 1.1 | -0.6 | 0.5 | 3.2
Cc1nc2ccccn2c1C(=O)N/N=C/c1ccc(Cl)cc1Cl | -0.1 | -8.5 | -0.2 | 11.3
Cc1ccsc1/C=N/Nc1cccc(C(=O)O)c1 | -0.3 | 1.5 | -5.9 | 47.5*
CCC(=O)Nc1ccc2nc(SCC(=O)N3CCN(c4ccccc4)CC3)sc2c1 | 0.1 | 4.5 | 3.5 | 45.1*
O=[N+]([O-])c1ccc(/C=C/c2ccc(O)cc2)cc1 | 0.0 | 4.1 | -11.2 | 49.1*
Cc1nc(CCNC(=O)CC2C(=O)NCCN2Cc2ccccc2F)sc1C (stereo not given) | -0.2 | -3.8 | -2.0 | -0.8
Cc1ccc(-c2ccc3cnc(Nc4ccc(-n5cnc(N6CCOCC6)n5)cc4)nc3c2)cn1 | 2.3* | -1.5 | 0.3 | 0.0
NC1=NC(=O)/C(=C\c2ccc([N+](=O)[O-])o2)S1 | -0.1 | 80.5* | 0.6 | 1.4
COc1cc(/C=C2/SC(=Nc3ccc(O)cc3)NC2=O)ccc1O | 0.0 | 10.4 | 1.1 | 48.7*
CCCn1nc(C(=O)NNC(=O)Cn2nc(C)cc2C)c2ccccc2c1=O | 0.1 | -4.5 | -1.0 | 0.2
Cc1nnc(SCC(=O)N2CCCCC2)n(N)c1=O | -0.1 | 9.5 | -0.7 | 4.7
O=C(Cc1ccccc1)Nc1ccc(N2CCOCC2)cc1N1CCOCC1 | 0.1 | 8.2 | 1.2 | 4.3
COc1cc(NC(=O)c2cccc(-c3ccc(N4CCOCC4)nc3)n2)cc(OC)c1OC | 0.1 | 18.1 | 2.1 | 34.2*
CN1C(=O)c2ccc(NC(=O)c3ccccc3)cc2C1=O | 0.0 | 2.1 | -0.6 | -2.0
CCC(C)NC(=O)C1CC(=O)N(c2ccc(OC)cc2)C1 (stereo not given) | 0.4 | 3.0 | -0.1 | 8.9
CCNc1nc(NCC)nc(SCC(=O)c2ccccc2)n1 | -0.1 | 7.1 | 1.7 | -1.6
CC(=O)NC(=S)NNC(=O)c1ccccc1OCc1ccccc1 | -0.6 | 0.5 | -1.9 | 62.7*
NS(=O)(=O)c1ccc(NC(=O)c2ccc(-c3ccc(Cl)cc3)o2)cc1 | 0.2 | 3.0 | 0.9 | 0.3
COc1ccc(-c2nc3n(n2)C(c2ccc(OC)c(OC)c2)C(C(N)=O)=C(C)N3)cc1 (stereo not given) | 0.1 | -6.9 | -1.4 | -13.1
O=C(NC1CCC(CC2CCC(NC(=O)c3ccncc3)CC2)CC1)c1ccncc1 (stereo not given) | 0.3 | -9.4 | -0.3 | 32.3*
Cc1cccc(-n2ncc3c(Nc4cccc(C)c4C)ncnc32)c1 | -0.1 | -5.2 | 0.0 | 42.2*
O=C(c1cc(Cl)cc(Cl)c1)N1CCN(C(=O)c2cc(Cl)cc(Cl)c2)CC1 | -0.1 | -3.0 | 0.5 | 4.9
COc1cc(-c2cnc3c(NCc4cccs4)nccn23)cc(OC)c1OC | 1.9* | -1.5 | 0.2 | 38.3*
SMILES | FBW7 act | MITF inh | GPR151 ag | TEAD-YAP inh
CC1=C(C#N)C(c2cccnc2)C2=C(N1)c1ccccc1C2=O (stereo not given) | -0.2 | -6.8 | -0.5 | 56.0*
COc1cc(Nc2nc(NCc3nc4ccccc4[nH]3)c3ncn(Cc4ccc(C(F)(F)F)cc4)c3n2)cc(OC)c1OC | 0.0 | 3.7 | -0.5 | 42.9*
COc1cc(CN2CCCC2)c([N+](=O)[O-])cc1OC | -0.1 | -3.7 | -0.2 | -5.7
Cc1ccccc1N=CC1=C(O)c2ccccc2C1=O | 0.0 | 6.8 | -0.5 | 86.7*
CC1CCCC(C)N1CCNc1nc2ccccc2c2nc(-c3cccnc3)nn12 (stereo not given) | 0.5 | 3.0 | -0.3 | 80.7*
COc1ccc2nc3c(cc2c1)c(N)nn3C(=O)c1ccc([N+](=O)[O-])cc1Cl | -0.1 | -11.4 | -0.8 | -9.5
O=C1c2ccccc2C(=O)C1C1=NNC(c2ccccc2)C1 (stereo not given) | -0.2 | -5.1 | -1.0 | -41.3

Source: PubChem BioAssay
